# Test system: Vero E6 infected with SARS-CoV-2
# Experiment: morphology score (similarity to uninfected cells); higher = more like uninfected cells
# Conditions: 24 h
row,SMILES,morphology score
1,Cn1ccc2cc(NC(=O)Nc3cccnc3)ccc21 (10 µM),-0.0432
2,NC(=O)c1ccc(N(C(N)=O)c2c(F)cccc2F)nc1-c1ccc(F)cc1F (10 µM),-0.134
3,C[C@H](N)C(=O)O [L-alanine] (10 µM),-0.118
4,O=C(O)CCN(O)C(=O)CCCCCCCCC1CC1 (10 µM),0.0952
5,CCCCOCCOc1nc(-c2ccc(C(=O)O)c(F)c2)sc1C (10 µM),-0.127
6,CC(C)C(=O)Nc1ncc(-c2cc(C(F)F)nn2-c2c(Cl)cccc2Cl)s1 (10 µM),-0.133
7,Cc1cc2c(C(C)C)c(O)c(O)c(C=O)c2c(O)c1-c1c(C)cc2c(C(C)C)c(O)c(O)c(C=O)c2c1O [gossypol] (0.833333 µM),-0.0839
8,CN(C)[C@@H]1C(O)=C(C(N)=O)C(=O)[C@@]2(O)C(O)=C3C(=O)c4c(O)cccc4[C@@](C)(O)[C@H]3[C@H](O)[C@@H]12 [oxytetracycline] (10 µM),-0.0366
9,Cc1ccccc1CN1C(=O)C2=C(CCN(Cc3ccccc3)C2)N2CCN=C12 (0.833333 µM),-0.16
10,CCCCNNC(=O)c1ccc(Br)cc1 (0.833333 µM),-0.294
11,O=C(O)c1ccc(O)c2ncccc12 (10 µM),0.022
12,O=C(Nc1cccc(C(F)(F)F)c1)Nc1cc(S(=O)(=O)NC2CC2)ccc1-c1ccsc1 (10 µM),0.196
13,NC(=O)[C@H]1CCS[C@@H]2C[C@]3(CCCN3C(=O)Cc3ccc(NC(=O)COc4ccc(Cl)cc4Cl)cc3)C(=O)N12 (10 µM),-0.263
14,O=c1[nH]cc(F)c(=O)[nH]1 [5-fluorouracil] (0.833333 µM),0.0377
15,COc1ccc2nc3c(c(N)c2c1)CCCC3 [7-methoxytacrine] (10 µM),0.597
16,CCCCCCc1ccc(O)cc1O [hexylresorcinol] (10 µM),0.199
17,CCCCCCCCCCCCCCCC=O [1-hexadecanal] (10 µM),0.185
18,O=C(NCCNCC(O)COc1ccc(O)cc1)N1CCOCC1 (stereo not given) [xamoterol] (10 µM),0.0295
19,CCCc1ccc(C(=O)O)cc1 [4-propylbenzoic-acid] (10 µM),0.187
20,Cc1cc(OCC(=O)O)cc(C)c1Cc1ccc(O)c(C(C)C)c1 [sobetirome] (10 µM),0.0763

row,SMILES,morphology score
1,Nc1ccc(C(=O)NCC(=O)O)cc1 [4-aminohippuric-acid] (10 µM),-0.0582
2,CCOc1ccc(NC(C)=O)cc1 [phenacetin] (10 µM),-0.129
3,C[C@@H]1C/C=C/C=C/C=C/C=C/[C@H](O[C@@H]2O[C@H](C)[C@@H](O)[C@H](N)[C@@H]2O)C[C@@H]2O[C@](O)(C[C@@H](O)C[C@H]3O[C@@H]3/C=C/C(=O)O1)C[C@H](O)[C@H]2C(=O)O [natamycin] (10 µM),0.0781
4,CC(C)(C)C(=O)C(Oc1ccc(Cl)cc1)n1ccnc1 (stereo not given) [climbazole] (10 µM),0.217
5,CCn1c(-c2nonc2N)nc2cncc(CNC3CCNCC3)c21 (10 µM),0.371
6,CCOc1ccc(C(=O)OCCN(CC)CC)cc1 [parethoxycaine] (10 µM),0.157
7,Cc1cc(C)nc(SCC(=O)Nc2ncc(Cc3cccc4ccccc34)s2)n1 (10 µM),0.211
8,CCn1cc(C(=O)O)c(=O)c2cnc(N3CCNCC3)nc21 [pipemidic-acid] (10 µM),0.136
9,Nc1ncn([C@@H]2O[C@H](CO)[C@@H](O)[C@H]2O)c(=O)n1 [azacitidine] (0.833333 µM),-0.0243
10,CCNC(=O)CCC/C=C\C[C@@H]1[C@@H](/C=C/[C@@H](O)CCc2ccccc2)[C@H](O)C[C@@H]1O [bimatoprost] (10 µM),0.0397
11,O=C(O)/C=C/c1ccc(-c2ccc(O)c(C34CC5CC(CC(C5)C3)C4)c2)cc1 [adarotene] (10 µM),0.00299
12,CNC(=O)[C@H](Cc1ccccc1)NC(=O)[C@H](CC(C)C)[C@H](CSc1cccs1)C(=O)NO [batimastat] (10 µM),0.0292
13,OC1(c2ccc(Cl)c(C(F)(F)F)c2)CCN(CCCC(c2ccc(F)cc2)c2ccc(F)cc2)CC1 [penfluridol] (0.833333 µM),0.173
14,O=C(Oc1ccc(Br)cc1)N1CCN2CCC1CC2 (10 µM),0.273
15,C#C[C@]1(O)CC[C@H]2[C@@H]3CCC4=CC(=O)CC[C@]4(C)[C@H]3CC[C@@]21C [ethisterone] (10 µM),-0.0671
16,Clc1ccc2nsnc2c1NC1=NCCN1 [tizanidine] (10 µM),-0.0251
17,CN[C@@H](C)[C@H](O)c1ccccc1 [ephedrine] (10 µM),-0.038
18,C[C@@H](c1ccc2nccn2c1)n1nnc2ncc(-c3cnn(C)c3)nc21 [savolitinib] (10 µM),-0.18
19,CCN(CC)S(=O)(=O)c1ccc(C(=O)O)cc1 [etebenecid] (10 µM),0.125
20,CCCc1c2oc(C(=O)O)cc(=O)c2cc2c(=O)cc(C(=O)O)n(CC)c12 [nedocromil] (10 µM),-0.0269
